High-throughput results from PubChem BioAssay.
Hits are enriched below; roughly 3.2% of the tested compounds scored in any of these assays.
PAX8 inh HTS = inhibitors of PAX8 transcriptional activity in RMG-I cells. RMG-I TPO-luciferase reporter, SteadyGlo, 24 h. inhibition, % at 12.6 µM. 1.2% of 360,000 active;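 active = mean replicate inhibition at least 60% with every replicate also reaching 60%; inconclusive = only one of the two criteria is met; inactive = mean below 60% and not all replicates reaching 60%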;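 also: luciferase light reporting Pax8 driven TPO promoter activity; plate controls were median of neutral control wells for no effect and mitoxantrone controls for full effect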
LMP1 NFkB inh = inhibitors of Epstein-Barr LMP1-induced NF-kappaB reporter | LMP1-induced NF-kappaB luciferase reporter cells, luminescence | inhibition, % at 12.5 µM | 0.69% of 350,000 active | AID 504558; in the data active = inhibition above about 41%; inconclusive = no clear call, values can overlap the other calls;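 also: 0% = neutral control wells and 100% = reference inhibitor control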
TROY NFkB inh = inhibitors of TROY-dependent NF-kB signaling; Q293 LMP1-TROYcd NF-kB luciferase reporter, 4 h; inhibition, % at 10 µM; 0.98% of 360,000 active;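 active = compounds whose plate-normalised and pattern-corrected inhibition of the luciferase reporter signal at the single screening dose is 50% or more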
LGR2 antag = Drosophila LGR2 receptor signaling inhibition; HEK293 LGR2, CRE-luciferase, bursicon-stimulated, 4 h; 0.35% of 380,000 active; inhibition, % at 9.99 µM;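 active = drop in luminescence signal, shown as inhibition above about 50% in the replicate tests, limit read from the data, passing the limit was not always enough; inconclusive = probably only some replicates passing the limit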;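 also: agonist challenge used bursicon conditioned medium at about half maximal strength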
EWS-Fli block = inhibitors of EWS/Fli oncoprotein transcriptional activity; A673 NR0B1-luciferase reporter, viability-normalised; inhibition, % at 12.6 µM; 0.67% of 350,000 active;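 active = mean inhibition of at least 50% after viability correction, with every replicate also passing that limit; inconclusive = mean reaches 50% but only one of two replicates passes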;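 also: firefly luciferase signal divided by Alamar Blue viability fluorescence both relative to DMSO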
TWEAK Fn14 block = blocks TWEAK-Fn14 interaction in a reporter cell assay | AID 1159606 | 2% of 360,000 active | inhibition, % at 10 µM | TWEAK-stimulated Fn14 reporter cells, luciferase luminescence, 8 h; in the data active = inhibition above about 50%
Starred values were filed as active, the others as inactive; ? = inconclusive; / = not tested or not shown; ! = a repeat was not active.

SMILES	PAX8 inh HTS	LMP1 NFkB inh	TROY NFkB inh	LGR2 antag	EWS-Fli block	TWEAK Fn14 block
O=C(O)C1=C[C@H](c2ccc3c(c2)Cc2ccccc2-3)C[C@H](OCCCCO)O1	-214	/	/	/	-26	/
CC(C)(C)NCC(O)CON=C1c2ccccc2-c2ccccc21 (stereo not drawn)	-2	-12	-32	7	13	-8
CCOc1cc(-c2sc(Nc3ccccc3)n[n+]2C)ccc1OC	-16	81*	-1	-19	-2	-5
C[C@H](O)C#Cc1ccc2c(c1)O[C@@H](CN(C)CC1CCOCC1)[C@@H](C)CN([C@@H](C)CO)S2(=O)=O	-10	/	/	9	-11	/
O=C(C[C@H]1C[C@@H]2c3cc(NS(=O)(=O)c4ccccc4)ccc3O[C@@H]2[C@@H](CO)O1)N1CCCCC1	4	/	/	13	0	/
COC(=O)c1cc(C(=O)N2CCN(c3cccc(Cl)c3)CC2)cc([N+](=O)[O-])c1	57	13	14	-5	51*	-1
Cc1ccc(S(=O)(=O)Nc2ccc3c(c2)C(=O)c2ccccc2-3)cc1	15	/	53*	-1	7	33
CC=Cc1ccc2n(c1=O)C[C@H]1[C@H](CO)[C@@H](C(=O)NCC3CC3)N(Cc3ccccn3)[C@@H]21 (mixture of isomers)	-3	/	/	2	4	/
CC(C)NC(=O)N(C)C[C@H]1Oc2c(NC(=O)Nc3ccc(C(F)(F)F)cc3)cccc2C(=O)N([C@@H](C)CO)C[C@@H]1C	4	/	/	-5	-3	/
Clc1ccc(Nc2nnc(-c3ccc4c(c3)OCO4)o2)cc1	-108	/	/	-50	-95	/
COc1ccc(-c2cc(=O)c3cc(OC)ccc3o2)cc1	/	23	7	2	52*	65*
CCOc1cccc(/C=C(/C#N)c2nc3ccccc3[nH]2)c1OCC(=O)O	17	1	58*	-13	0	61*
CC(C)(C)c1ccc(C(=O)Nc2nnc(Cc3c[nH]c4ccccc34)s2)cc1	19	-34	11	9	7	40
CC(=O)n1cc([C@@H]2C=C(C(N)=O)O[C@H](OCCCCO)C2)c2ccccc21	6	/	/	/	4	/
CCCC#Cc1ccc([C@H]2[C@H](CO)N3C(=O)CN(C(=O)c4ccncc4)C[C@@H]23)cc1	/	/	/	13	9	/
C[C@@H]1CN([C@@H](C)CO)C(=O)c2cc(NS(=O)(=O)c3ccc(F)cc3)ccc2O[C@@H](C)CCCCO[C@@H]1CN(C)CC1CCCCC1	15	/	/	5	11	/
O=C(COc1ccc(Cl)cc1)Nc1ncc([N+](=O)[O-])s1	-40	20	48	35	-13	79*
O=S(=O)(Nc1nc2ccccc2nc1Nc1cccc(S(=O)(=O)N2CCCCC2)c1)c1ccccc1	27	4	68*	46	22	77*
OC[C@@H]1CC[C@@H]2O[C@H](CCc3ccc(-c4ccccc4)cc3)[C@@H](n3cc(C4CC4)nn3)C[C@@H]2O1	3	/	/	/	12	/
CCCC(=O)NC(NC(=S)Nc1c(C)n(C)n(-c2ccccc2)c1=O)C(Cl)(Cl)Cl (stereo not drawn)	/	0	/	/	/	82*
C[C@H]1CN([C@@H](C)CO)C(=O)c2cc(C3=CCCCC3)cnc2O[C@H]1CN(C)S(=O)(=O)c1cn(C)cn1	-17	/	/	8	4	/
c1ccc(COc2cccc(-c3cc4nc(NCCc5ccncc5)ccn4n3)c2)cc1	7	/	40	45	-4	61*
CCC(=O)Nc1ccc2c(c1)C(=O)N(C)[C@H]1CC[C@@H](CC(=O)O)O[C@H]1CO2	0	/	/	1	1	/
COc1cc(/C=C2\SC(=S)N(N3CCOCC3)C2=O)cc(OC)c1OC	0	2	-6	16	/	4
CC(C)(C)c1ccc(/C=N/N2C(=O)CSC2=S)cc1	8	-2	38	-5	10	68*
SMILES	PAX8 inh HTS	LMP1 NFkB inh	TROY NFkB inh	LGR2 antag	EWS-Fli block	TWEAK Fn14 block
COc1cccc(-c2ccc([C@@H]3[C@H](CO)N4C(=O)CN(C(=O)CN5CCOCC5)C[C@@H]34)cc2)c1	-9	/	/	-3	5	/
NS(=O)(=O)c1cccc(NC(=O)c2cc(=O)c3ccccc3o2)c1	-8	2	-7	0	-15	3
O=S(=O)(Nc1ccc(-c2csc(-c3ccccc3)n2)cc1)c1ccc(F)cc1	/	-3	-12	/	/	-1
Cc1cccc(OC(=O)Cn2c(C(F)(F)F)nc3ccccc32)c1	/	2	19	/	/	-6
NC(=O)c1ccsc1NC(=O)c1ccc(N2CCCC2=O)cc1	2	23	9	72*	-29	43
COc1ccc(-c2csc(NC(=S)NC(=O)/C=C/c3ccco3)n2)cc1OC	50	20	19	-17	29	4
CN(c1ccccc1)C1CCCCC1NS(=O)(=O)c1ccc(Cl)cc1 (stereo not drawn)	9	-6	9	-62	16	18
C[C@@H]1CN([C@H](C)CO)S(=O)(=O)c2ccc(C#CC3CC3)cc2O[C@@H]1CN(C)C(=O)Cc1ccncc1	/	/	/	-2	5	/
Brc1ccc(-n2cc(-c3ccccc3)c3c(NN4CCOCC4)ncnc32)cc1	95*	21	27	6	9	13
COc1ccc(NC(=O)CN(C)CC(=O)Nc2ccc(C)c(S(=O)(=O)N3CCCCC3)c2)cc1	27	2	22	3	13	17
Cc1noc(C)c1S(=O)(=O)Nc1ccc2c(c1)C(=O)N([C@H](C)CO)C[C@H](C)[C@H](CN(C)C(=O)Nc1cccc3ccccc13)OCCCC[C@H](C)O2	49	/	/	7	4	/
O=C(Nc1ccc(N2CCN(Cc3ccccc3F)CC2)cc1)c1ccc([N+](=O)[O-])o1	/	-50	15	13	52*	27
COc1ccccc1-c1ccc2c(c1)O[C@H](CN(C)Cc1ccc3c(c1)OCO3)[C@H](C)CN([C@H](C)CO)S2(=O)=O	67*	/	/	-4	2	/
COc1cc(C(=O)NCCOc2cc(C)cc(C)c2)cc(OC)c1OC	14	-9	-14	2	53*	31
CCNC(=O)C[C@@H]1C=C[C@@H](NS(=O)(=O)c2ccc(C)cc2)[C@@H](CO)O1	-1	/	/	1	-1	/
COC(=O)[C@]12CCCCC=C1N(Cc1ccco1)C(=O)[C@H](CC(=O)N1CCN(C(=O)c3ccco3)CC1)C2	85*	/	-2	-3	-4	2
CCCCN1C2CCCC1CC(NC(=O)C1CCCCC1)C2 (stereo not drawn)	-17	51*	-4	/	/	-5
CN1C(=O)/C(=C\C(=O)c2cccs2)c2ccccc21	89*	6	23	24	42	29
CCN1CCN(Cc2ccc(NC(=O)c3cc(NC(=O)C(=O)c4c[nH]c5ccccc45)cc(OC)c3)cc2C(F)(F)F)CC1	95*	-35	-4	-23	54*	76*!
C#CCOC(=O)c1ccccc1C(=O)n1nnc2ccccc21	/	-7	36	4	/	55*
Cc1ccc(C)c(S(=O)(=O)N2CCN(CC(=O)N3CCc4ccccc4C3)CC2)c1	/	57*	2	9	/	-16
Cc1ccccc1NC1=C(C(=O)c2ccccc2)N(C)S(=O)(=O)c2ccccc21	/	0	17	/	/	20
CCCC(=O)N1CCN(c2ccc(NC(=O)c3ccc([N+](=O)[O-])o3)cc2)CC1	90*	-29	5	18	58*	-6
O=C(N/N=C/c1sc2ccccc2c1O)c1cccc2ccccc12	19	54*	48	-3	/	16
